Results as given in PubChem BioAssay (NCATS).
Records with an inconclusive call do not appear. The source made the active and inactive calls. Unless noted, calls follow the shape of the dose curve; as a rule, active = well fitted curve in either direction with a large enough effect (not every such curve was filed as active); inconclusive = small, poorly fitted or top-dose-only effect, or another doubt; inactive = flat fitted curve, though single readings scatter.

Columns and labels:
[1] = molecular target: Lysosomal acid glucosylceramidase (Homo sapiens) (UniProt P04062); assay: Glucocerebrosidase-p2 (AID 348; in the data active = potency below about 10 µM; also: potency is read from the fitted curve at half-maximal effect); details: purified GBA, blue fluorogenic substrate, 40 min
Sequence of Lysosomal acid glucosylceramidase (Homo sapiens) (P04062 whole entry, looked up): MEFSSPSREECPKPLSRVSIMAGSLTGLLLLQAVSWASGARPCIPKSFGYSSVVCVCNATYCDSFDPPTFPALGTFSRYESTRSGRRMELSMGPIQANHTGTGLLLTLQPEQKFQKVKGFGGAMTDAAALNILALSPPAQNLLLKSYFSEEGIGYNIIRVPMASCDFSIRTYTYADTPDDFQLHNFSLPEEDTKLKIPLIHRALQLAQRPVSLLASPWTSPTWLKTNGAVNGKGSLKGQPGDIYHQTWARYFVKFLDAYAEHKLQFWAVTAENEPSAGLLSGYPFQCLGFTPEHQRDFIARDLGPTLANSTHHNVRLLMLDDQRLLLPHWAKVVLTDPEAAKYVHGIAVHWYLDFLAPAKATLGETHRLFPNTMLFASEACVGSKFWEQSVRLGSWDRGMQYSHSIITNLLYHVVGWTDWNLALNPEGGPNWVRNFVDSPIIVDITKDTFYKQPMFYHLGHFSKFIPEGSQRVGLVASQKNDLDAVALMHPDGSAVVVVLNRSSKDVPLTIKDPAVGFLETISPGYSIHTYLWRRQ
Outline: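 Compounds titrated from 0.6 nM upwards against 0.2 nM enzyme in pH 5.9 citric acid/KH2PO4, taurocholate, tween-20; blue fluorogenic substrate 80 uM, 40 min room temperature, stopped and read Ex 365/Em 440 for AC50.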

[2] = AP1 Signaling Pathway (AID 357); details: ME-180 AP-1-bla reporter, EGF-induced, beta-lactamase ratio, 5 h; at 7.69 µM (top of the series) unless noted;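 also: ME-180 reporter cells stimulated with EGF at its EC50 level; % is scaled to controls: 0 for no effect and ±100 for the full control effect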
Outline: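 In this screen, ME-180 cells in Opti-MEM with 0.5% dialyzed FBS received EC50 EGF and compound titrations for 5 h. AP-1 reporter beta-lactamase was detected via CCF4 ratio, giving AC50 for positive and negative modulators.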

[3] = NFAT Signaling Pathway (AID 444); details: Jurkat NFAT-bla M1, carbachol, beta-lactamase ratio, 5 h; at 7.69 µM (top of the series) unless noted;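 also: carbachol stimulus at about its EC50 of 1 µM final; % is scaled to controls: 0 for no effect and ±100 for the full control effect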
Outline: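 Jurkat cells with NFAT-driven β-lactamase reporter and co-expressed M1 receptor, stimulated with carbachol (final 1 uM, ~EC50), compound titration, 5 h at 37 °C. CCF4 loaded 1 h at RT; 460/530 nm ratio gave %activity and AC50.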

[4] = Stat Signaling Pathway (AID 446); details: ME-180 SIE beta-lactamase reporter, IL-6 stimulated, 5 h; at 7.69 µM (top of the series) unless noted;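 also: ME-180 cervical cancer cells given 40 pM IL-6 alongside compound; SIE-controlled beta-lactamase reporter measured as 460/530 nm FRET emission ratio; % is scaled to controls: 0 for no effect and ±100 for the full control effect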
Outline: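 Screening format detects activators and inhibitors alike: ME-180 SIE-bla cells stimulated at 40 pM IL-6 for 5 hrs with compound, then dual-emission beta-lactamase read at 405 nm excitation.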

[5] = molecular target: Glucocorticoid receptor (Homo sapiens) (UniProt P04150); assay: GR-GFP Redistribution (AID 450;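 active = compounds whose dose series gives a full or clear partial fitted curve of increased nuclear translocation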; also: potency is read from the fitted curve at half-maximal effect); details: U2OS GR-GFP nuclear translocation, laser cytometry, 2 h
Sequence of Glucocorticoid receptor (Homo sapiens) (P04150 whole entry, looked up, the tested form may be a part): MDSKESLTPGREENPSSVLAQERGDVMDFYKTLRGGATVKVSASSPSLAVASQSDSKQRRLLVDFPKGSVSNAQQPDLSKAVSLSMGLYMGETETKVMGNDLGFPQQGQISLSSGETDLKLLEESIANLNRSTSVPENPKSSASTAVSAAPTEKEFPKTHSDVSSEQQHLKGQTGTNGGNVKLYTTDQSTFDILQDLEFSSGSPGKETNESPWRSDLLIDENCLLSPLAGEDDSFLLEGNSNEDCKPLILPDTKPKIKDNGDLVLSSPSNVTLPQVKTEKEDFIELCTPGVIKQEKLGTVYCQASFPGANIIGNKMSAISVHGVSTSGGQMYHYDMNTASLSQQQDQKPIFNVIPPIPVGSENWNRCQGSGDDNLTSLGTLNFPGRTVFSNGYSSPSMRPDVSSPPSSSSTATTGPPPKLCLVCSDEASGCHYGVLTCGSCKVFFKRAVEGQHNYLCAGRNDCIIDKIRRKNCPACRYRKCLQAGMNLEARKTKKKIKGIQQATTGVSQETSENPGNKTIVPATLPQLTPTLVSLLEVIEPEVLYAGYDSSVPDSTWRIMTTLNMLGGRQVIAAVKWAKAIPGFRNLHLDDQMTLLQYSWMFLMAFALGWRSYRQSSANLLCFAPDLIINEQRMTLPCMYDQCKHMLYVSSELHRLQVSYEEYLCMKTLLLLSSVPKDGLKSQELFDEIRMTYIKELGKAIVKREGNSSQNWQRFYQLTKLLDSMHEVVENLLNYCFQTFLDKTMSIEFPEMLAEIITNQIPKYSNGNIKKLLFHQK

[6] = molecular target: Glucocorticoid receptor (Homo sapiens) (UniProt P04150); assay: GR-EFC Redistribution (AID 451; calls by dose curve; also: potency is read from the fitted curve at half-maximal effect); details: CHO-K1 GR-EFC translocation, beta-gal luminescence, 2 h
Outline: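 CHO-K1 cells expressing nuclear EA and GR-ED fragments of b-gal; compounds titrated up to 46 uM final, 2 h at 37 C. GR nuclear translocation read as complemented b-gal luminescence after 1 h RT detection.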

[7] = molecular target: Mitogen-activated protein kinase 10 (Mus musculus) (UniProt Q61831); assay: JNK3 AlphaScreen Assay (AID 530); details: JNK3 lysate, c-Jun phosphorylation; series mostly up to 57.1 µM;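 also: kinase came from lysate of stimulated human HepG2 cells; signal reports phosphorylation of biotinylated GST-cJun 1-79 at Ser73 with 10 µM ATP; % is scaled to controls: 0 for no effect and ±100 for the full control effect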
Outline: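 qHTS format: compounds tested as titrations against IL-1beta/TNF-alpha-activated HepG2 lysate JNK3 with biotin-GST-cJun substrate and 10 uM ATP at room temperature. Loss of anti-phospho-cJun AlphaScreen signal indicates inhibition.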

[8] = molecular target: 3',5'-cyclic-AMP phosphodiesterase 4B (Homo sapiens) (UniProt Q07343); assay: qHTS Assay for Inhibitors of PDE-IV (AID 607; active = well fitted activation curve with a large enough effect in the main read-out, with a control signal flat, not every such curve was filed as active; also: % of control where 0% means no effect); details: HEK293 ACTOne CNG channel cells, membrane potential fluorescence; series mostly up to 22.9 µM
Sequence of 3',5'-cyclic-AMP phosphodiesterase 4B (Homo sapiens) (Q07343 whole entry, looked up): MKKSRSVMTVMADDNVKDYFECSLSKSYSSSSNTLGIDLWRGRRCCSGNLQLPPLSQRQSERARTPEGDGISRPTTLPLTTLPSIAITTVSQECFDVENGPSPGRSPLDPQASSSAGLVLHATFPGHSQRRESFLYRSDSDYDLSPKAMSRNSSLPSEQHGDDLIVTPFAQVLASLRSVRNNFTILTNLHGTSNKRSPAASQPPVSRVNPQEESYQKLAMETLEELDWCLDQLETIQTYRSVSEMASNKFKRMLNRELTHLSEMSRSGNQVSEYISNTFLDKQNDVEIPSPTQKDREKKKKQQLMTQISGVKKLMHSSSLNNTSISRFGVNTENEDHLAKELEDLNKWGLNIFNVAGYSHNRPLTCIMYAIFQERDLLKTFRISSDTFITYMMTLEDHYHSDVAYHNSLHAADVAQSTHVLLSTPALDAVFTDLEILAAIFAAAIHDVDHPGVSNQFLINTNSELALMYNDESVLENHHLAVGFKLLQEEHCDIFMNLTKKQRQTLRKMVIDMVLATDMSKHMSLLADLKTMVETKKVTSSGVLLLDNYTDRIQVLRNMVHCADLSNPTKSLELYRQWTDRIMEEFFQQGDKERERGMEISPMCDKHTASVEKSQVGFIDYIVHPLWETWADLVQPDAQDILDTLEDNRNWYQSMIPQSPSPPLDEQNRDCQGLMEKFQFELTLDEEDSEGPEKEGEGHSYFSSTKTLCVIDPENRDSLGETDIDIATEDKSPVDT
Outline: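 The readout is membrane depolarisation from a cAMP-sensing CNG channel, detected with a potential dye at ex 535/em 590. Cells were HEK293-derived (endogenous PDE-IV) at 1000 cells/well, titrated up to 22.9 uM final.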

[9] = Primary qHTS for small molecule stabilizers of the endoplasmic reticulum resident proteome: Secreted ER Calcium Modulated Protein (SERCaMP) assay (AID 1508630; active = well fitted curve in the direction sought with a large enough effect; an effect the other way counts as inactive or inconclusive; also: % is scaled to controls: 0 for no effect and ±100 for the full control effect); details: SH-SY5Y GLuc-SERCaMP (Gaussia luciferase released on ER calcium loss) secretion, thapsigargin, luminescence; series mostly up to 38.4 µM
Outline: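 GLuc-SERCaMP-expressing SH-SY5Y cells, pretreated 16 h with compound, are challenged with thapsigargin to empty ER calcium stores; after 4 h, coelenterazine is added directly to the medium and luminescence is imaged.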

[10] = molecular target: Cytochrome P450 1A2 (Homo sapiens) (UniProt P05177); assay: p450-cyp1a2 (AID 410; calls by dose curve; also: potency is read from the fitted curve at half-maximal effect;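 as to activity change, negative = inhibition: -100% = full effect of reference inhibitor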); details: recombinant CYP1A2, luciferin-ME demethylation, luminescence; series mostly up to 57 µM
Sequence of Cytochrome P450 1A2 (Homo sapiens) (P05177 whole entry, looked up): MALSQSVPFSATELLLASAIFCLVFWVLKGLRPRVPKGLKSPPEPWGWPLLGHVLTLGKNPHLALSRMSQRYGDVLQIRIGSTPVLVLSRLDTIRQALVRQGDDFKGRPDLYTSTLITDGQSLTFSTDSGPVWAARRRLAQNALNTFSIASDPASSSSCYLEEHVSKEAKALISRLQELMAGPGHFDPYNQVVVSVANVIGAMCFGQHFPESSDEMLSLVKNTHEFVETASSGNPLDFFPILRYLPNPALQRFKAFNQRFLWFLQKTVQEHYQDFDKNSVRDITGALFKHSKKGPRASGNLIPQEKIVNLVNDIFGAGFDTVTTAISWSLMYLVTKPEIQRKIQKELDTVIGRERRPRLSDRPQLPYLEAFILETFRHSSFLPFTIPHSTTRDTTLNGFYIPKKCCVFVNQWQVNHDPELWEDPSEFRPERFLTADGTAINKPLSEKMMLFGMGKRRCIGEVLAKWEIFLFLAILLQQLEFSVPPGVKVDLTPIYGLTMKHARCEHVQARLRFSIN
Outline: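 Human CYP1A2 (20nM) demethylated Luciferin-ME at its Km (100uM) in 100mM KPO4. After 10 min compound preincubation, NADPH regeneration ran the reaction 60 min at room temperature. Luciferin was read by luminescence, normalized to 57 uM furafylline.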

[11] = molecular target: Cytochrome P450 2D6 (Homo sapiens) (UniProt P10635); assay: qHTS Assay for Inhibitors and Substrates of Cytochrome P450 2D6 (AID 891; active = well fitted curve in the direction sought with a large enough effect; an effect the other way counts as inactive or inconclusive; also: potency is read from the fitted curve at half-maximal effect; nearly all actives have a fitted effect of over 60% in size); details: recombinant CYP2D6, luciferin-ME EGE luminescence; series mostly up to 57.1 µM
Sequence of Cytochrome P450 2D6 (Homo sapiens) (P10635 whole entry, looked up): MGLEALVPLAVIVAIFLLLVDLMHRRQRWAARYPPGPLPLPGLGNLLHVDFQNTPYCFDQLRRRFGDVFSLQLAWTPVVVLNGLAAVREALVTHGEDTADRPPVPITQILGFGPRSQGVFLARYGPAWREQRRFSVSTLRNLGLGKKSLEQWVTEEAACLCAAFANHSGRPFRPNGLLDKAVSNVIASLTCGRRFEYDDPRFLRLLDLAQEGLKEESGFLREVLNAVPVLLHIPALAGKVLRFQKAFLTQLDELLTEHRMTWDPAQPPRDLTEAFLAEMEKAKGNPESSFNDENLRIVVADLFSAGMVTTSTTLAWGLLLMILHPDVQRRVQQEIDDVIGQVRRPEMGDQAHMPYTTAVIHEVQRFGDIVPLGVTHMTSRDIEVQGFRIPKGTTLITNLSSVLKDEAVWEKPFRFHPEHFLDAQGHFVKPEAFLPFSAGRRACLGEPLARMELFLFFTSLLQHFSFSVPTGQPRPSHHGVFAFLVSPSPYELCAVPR
Outline: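 Human CYP2D6 (5 nM) with 30 uM Luciferin-ME EGE (at Km) in 100 mM KPO4, compound preincubated 10 min, then NADPH regeneration system for 60 min at room temperature. Luciferin read by luminescence; normalized to 1.43 uM quinidine.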

[12] = qHTS Assay for Identification of Small Molecule Agonists for Hypoxia Response Element Signaling Pathway (AID 914; active = well fitted activation curve with a large enough effect in the signal ratio, with a control signal flat, not every such curve was filed as active; the % refers to the signal ratio; also: % of control where 0% means no effect); details: ME-180 (cervical carcinoma) HRE-bla reporter, beta-lactamase ratio, CoCl2, 17 h; activation: hits give high values
Outline: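 Read-out: CCF4 FRET ratio of 460nm to 530nm emission (excitation 405nm) after 2.5 hours at room temperature, taken from HRE-bla ME-180 cells that had been exposed to compound and EC50 CoCl2 for 17 hours.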

[13] = molecular target: Cytochrome P450 2C9 (Homo sapiens) (UniProt P11712); assay: qHTS Assay for Inhibitors and Substrates of Cytochrome P450 2C9 (AID 883; active = well fitted curve in the direction sought with a large enough effect; an effect the other way counts as inactive or inconclusive; also: % is scaled to controls: 0 for no effect and ±100 for the full control effect; nearly all actives have a fitted effect of over 60% in size); details: recombinant CYP2C9, luciferin-H luminescence, 60 min; series mostly up to 57.1 µM
Sequence of Cytochrome P450 2C9 (Homo sapiens) (P11712 whole entry, looked up): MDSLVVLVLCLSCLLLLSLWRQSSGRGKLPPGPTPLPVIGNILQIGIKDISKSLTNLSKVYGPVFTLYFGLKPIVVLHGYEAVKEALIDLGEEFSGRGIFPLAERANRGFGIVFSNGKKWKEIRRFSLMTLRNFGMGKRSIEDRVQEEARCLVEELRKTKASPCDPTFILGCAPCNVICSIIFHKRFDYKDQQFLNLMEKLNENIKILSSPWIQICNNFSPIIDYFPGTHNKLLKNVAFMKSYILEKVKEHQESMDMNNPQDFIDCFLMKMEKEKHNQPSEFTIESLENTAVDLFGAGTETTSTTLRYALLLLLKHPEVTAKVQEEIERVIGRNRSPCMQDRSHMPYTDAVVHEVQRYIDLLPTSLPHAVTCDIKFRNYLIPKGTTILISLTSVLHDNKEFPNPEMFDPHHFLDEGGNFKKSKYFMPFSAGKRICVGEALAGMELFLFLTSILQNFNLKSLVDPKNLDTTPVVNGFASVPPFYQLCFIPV
Outline: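 Human CYP2C9 (10nM) with Luciferin-H at 100uM (its KM) in 25mM KPO4; compound preincubated 10 min at 37C, then NADPH regeneration for 60 min at 37C. Luciferin read by luminescence after detection reagent; normalized to 57uM sulphaphenazole as full inhibition.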

[14] = molecular target: Cytochrome P450 3A4 (Homo sapiens) (UniProt P08684); assay: qHTS Assay for Activators of Cytochrome P450 3A4 (AID 885; active = well fitted curve in the direction sought with a large enough effect; an effect the other way counts as inactive or inconclusive; also: nearly all actives have a fitted effect of over 65% in size); details: recombinant CYP3A4, Luciferin-PPXE luminescence, 60 min; series mostly up to 57.1 µM
Sequence of Cytochrome P450 3A4 (Homo sapiens) (P08684 whole entry, looked up): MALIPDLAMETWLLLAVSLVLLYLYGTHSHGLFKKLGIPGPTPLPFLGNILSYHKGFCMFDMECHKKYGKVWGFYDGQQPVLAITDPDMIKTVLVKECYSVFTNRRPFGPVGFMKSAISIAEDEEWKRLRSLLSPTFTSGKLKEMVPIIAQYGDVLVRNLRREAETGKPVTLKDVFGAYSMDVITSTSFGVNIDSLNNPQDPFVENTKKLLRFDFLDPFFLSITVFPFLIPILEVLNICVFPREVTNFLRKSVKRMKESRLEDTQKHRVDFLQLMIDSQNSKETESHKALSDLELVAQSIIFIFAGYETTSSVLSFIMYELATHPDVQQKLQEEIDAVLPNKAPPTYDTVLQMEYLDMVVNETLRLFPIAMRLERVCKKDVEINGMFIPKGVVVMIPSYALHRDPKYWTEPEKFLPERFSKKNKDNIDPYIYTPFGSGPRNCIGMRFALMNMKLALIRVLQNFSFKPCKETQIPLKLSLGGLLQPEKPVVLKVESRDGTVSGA
Outline: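 Steps: enzyme/substrate mix dispensed; compound added, 10 min RT; NADPH regeneration solution added, 60 min RT; luciferin detection buffer stops reaction; 20 min later luminescence measured.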

[15] = Confirmation and Secondary Assay for Modulators of Hemoglobin Beta Chain Splicing at IVS2 705 locus (AID 930; active = well fitted curve in the direction sought with a large enough effect; an effect the other way counts as inactive or inconclusive;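 also: HeLa cells stably expressing the EGFP-705 splicing reporter; GFP fluorescence per well restored by corrected splicing of the IVS2-705 intron in EGFP; % of control where 0% means no effect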); details: HeLa EGFP-705 splicing reporter, GFP fluorescence, 48 h; series mostly up to 38.3 µM
Outline: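 HeLa EGFP-705 reporter; 500 cells/well, o/n 37C 5% CO2; cpd 2 d; 488 ex/500-520 em laser scan; total peak GFP intensity/well. Ref: 500 nM […] antisense PNA.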

[16] = molecular target: Cytochrome P450 3A4 (Homo sapiens) (UniProt P08684); assay: qHTS Assay for Inhibitors and Substrates of Cytochrome P450 3A4 (AID 884; active = well fitted curve in the direction sought with a large enough effect; an effect the other way counts as inactive or inconclusive; also: potency is read from the fitted curve at half-maximal effect; nearly all actives have a fitted effect of over 50% in size); details: recombinant CYP3A4, Luciferin-PPXE luminescence; series mostly up to 57.1 µM
Outline: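 20 nM human CYP3A4 with 25 uM Luciferin-PPXE (at KM) in 200 mM KPO4, preincubated 10 min with compound; NADPH regeneration started a 60 min RT reaction. Luciferin detected by luminescence, normalized to 57 uM ketoconazole as full inhibition.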

[17] = Confirmation and Secondary Assay for Modulators of Hemoglobin Beta Chain Splicing at IVS2 654 locus (AID 910; active = well fitted curve in the direction sought with a large enough effect; an effect the other way counts as inactive or inconclusive;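 also: HeLa cells stably carrying EGFP split by mutant beta-globin IVS2-654 intron; % of control where 0% means no effect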); details: HeLa EGFP-654 splicing reporter, GFP fluorescence, 48 h; series mostly up to 38.3 µM
Outline: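 HeLa cells stably expressing EGFP interrupted by β-globin IVS2-654 intron, seeded overnight in Opti-MEM/2% FCS, then treated 2 days at 37 °C. Restored splicing read as total peak GFP intensity per well by laser scanning cytometry (488 nm excitation, 500–520 nm emission); 500 nM antisense PNA as control.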

[18] = molecular target: Ubiquitin carboxyl-terminal hydrolase 1 (Homo sapiens) (UniProt O94782); assay: Inhibitors of USP1/UAF1: Pilot qHTS (AID 504865; active = well fitted curve in the direction sought with a large enough effect; an effect the other way counts as inactive or inconclusive;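 also: rhodamine fluorescence freed from ubiquitin-rhodamine substrate followed over time; top concentration of the series differs between compounds; % is scaled to controls: 0 for no effect and ±100 for the full control effect; nearly all actives have a fitted effect of over 35% in size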); details: purified USP1/UAF1, Ub-rhodamine cleavage fluorescence; series mostly up to 54.9 µM
Sequence of Ubiquitin carboxyl-terminal hydrolase 1 (Homo sapiens) (O94782 whole entry, looked up): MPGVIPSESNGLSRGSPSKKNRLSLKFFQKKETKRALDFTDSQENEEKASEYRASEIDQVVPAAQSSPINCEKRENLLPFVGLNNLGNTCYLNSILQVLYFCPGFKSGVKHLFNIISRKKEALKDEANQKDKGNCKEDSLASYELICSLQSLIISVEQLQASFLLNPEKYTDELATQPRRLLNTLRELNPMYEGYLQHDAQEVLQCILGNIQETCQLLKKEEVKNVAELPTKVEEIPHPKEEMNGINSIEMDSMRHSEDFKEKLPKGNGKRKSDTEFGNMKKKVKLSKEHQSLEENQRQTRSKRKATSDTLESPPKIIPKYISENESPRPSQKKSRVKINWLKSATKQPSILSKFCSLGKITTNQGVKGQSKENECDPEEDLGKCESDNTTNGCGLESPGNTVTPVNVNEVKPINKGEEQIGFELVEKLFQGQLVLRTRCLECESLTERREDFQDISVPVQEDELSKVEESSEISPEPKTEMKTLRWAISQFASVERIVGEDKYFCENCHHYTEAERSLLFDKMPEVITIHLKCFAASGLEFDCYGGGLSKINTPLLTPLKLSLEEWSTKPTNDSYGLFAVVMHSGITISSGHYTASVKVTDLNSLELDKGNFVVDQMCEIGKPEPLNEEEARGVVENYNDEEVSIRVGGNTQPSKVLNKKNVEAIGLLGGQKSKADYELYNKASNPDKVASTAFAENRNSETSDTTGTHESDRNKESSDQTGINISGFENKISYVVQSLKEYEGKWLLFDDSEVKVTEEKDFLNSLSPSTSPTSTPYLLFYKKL
Outline: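 1nM USP1/UAF1 + cpd, 15 min RT; start w/ Ub-Rho 150nM final; kinetic FL 480/540 nm, 6 reads q60 s. Buffer 50mM HEPES pH 7.8, 0.5mM EDTA, 1mM TCEP, 0.01% Tween-20, 0.1 mg/ml BSA.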

COCCn1c(=O)c(-c2ccc(F)cc2)nc2cnc(Oc3cccc(Cl)c3)nc21
inactive: Potency [1] > 11.4 µM | activity change, negative = inhibition [2] 1.58% | activity change, negative = inhibition [3] -15.6% | activity, negative = inhibition [4] -8.51% | Potency [5] > 9.22 µM | Potency [6] > 46 µM | Potency [7] | Potency [8] | outcome [9]

O=C(c1cnccn1)N1CCC2(CC1)CN(Cc1cc(C(F)(F)F)cc(C(F)(F)F)c1)C2
active: Potency [11] 0.398 µM
inactive: Potency [1] > 11.4 µM | activity change, negative = inhibition [2] -17.8% | Potency [10] | activity, negative = inhibition [4] -1.36% | Potency [6] > 46 µM | Potency [7] | Potency [8] | outcome [9]

COC(=O)N1CCC2(CCCN(Cc3ccccc3)C2)CC1
inactive: Potency [1] > 11.4 µM | activity change, negative = inhibition [2] -5.44% | Potency [10] | activity, negative = inhibition [4] 2.77% | Potency [6] > 46 µM | Potency [7] | Potency [8] | activation [12] 3.12% | outcome [9]

Cn1cccc1C(=O)N1CCC2(CCCN(c3ccc(-c4ccccc4)cc3)C2)CC1
inactive: Potency [1] > 11.4 µM | activity change, negative = inhibition [2] 15.7% | activity, negative = inhibition [4] 3.39% | Potency [6] > 46 µM | Potency [8] | outcome [9]
active: Potency [10] 15.8 µM

COc1ccc(Oc2ncc3nc(C)c(=O)n(C4CC4)c3n2)cc1
inactive: Potency [1] > 11.4 µM | activity change, negative = inhibition [2] -0.17% | activity change, negative = inhibition [3] -5.38% | activity, negative = inhibition [4] -4.78% | Potency [5] > 9.22 µM | Potency [6] > 46 µM | Potency [7] | Potency [8] | activation [12] -6.35% | outcome [9]

CNc1nc(-c2ccc(N(C)C)cc2)nc2ccccc12
active: Potency [1] 6.77 µM | Potency [10] 0.2 µM
inactive: activity change, negative = inhibition [2] 15.8% | Potency [5] > 46 µM | Potency [6] > 46 µM | Potency [7] | Potency [8] | activity change, negative = inhibition [13] 108% [at 2.29 µM] | Potency [14] | outcome [15] | outcome [9]

O=c1c(-c2ccc(Cl)cc2)nc2cncnc2n1Cc1ccccc1
inactive: Potency [1] > 11.4 µM | activity change, negative = inhibition [2] -10.4% | activity change, negative = inhibition [3] -17% | activity, negative = inhibition [4] -3.39% | Potency [5] > 9.22 µM | Potency [6] > 46 µM | Potency [7] | Potency [8] | Potency [14] | activation [12] -4.75% | outcome [9]

Cc1cnc(CNc2nc(-c3ccc4c(c3)OCO4)nc3ccccc23)cn1
inactive: Potency [1] > 11.4 µM | activity change, negative = inhibition [2] -3.88% | Potency [5] > 46 µM | Potency [6] > 46 µM | Potency [7] | Potency [14] | Potency [17] | outcome [15] | Potency [18] | outcome [9]
active: Potency [10] 2 µM | Potency [16] 0.794 µM

COc1ccc(Oc2ncc3nc(C)c(=O)n(CCc4ccccc4)c3n2)cc1
inactive: Potency [1] > 11.4 µM | activity change, negative = inhibition [2] 18.2% | activity change, negative = inhibition [3] 0.509% | activity, negative = inhibition [4] 2.93% | Potency [5] > 9.22 µM | Potency [6] > 46 µM | Potency [7] | outcome [9]

COc1cccc(Cn2c(=O)c(-c3cccc(F)c3)nc3cncnc32)c1
inactive: Potency [1] > 11.4 µM | activity change, negative = inhibition [2] -9.03% | activity change, negative = inhibition [3] -6.22% | activity, negative = inhibition [4] -7.22% | Potency [5] > 9.22 µM | Potency [6] > 46 µM | Potency [7] | Potency [8] | Potency [14] | outcome [9]

COc1cccc(Cn2c(=O)c(C)nc3cnc(Oc4ccccc4)nc32)c1
inactive: Potency [1] > 11.4 µM | activity change, negative = inhibition [2] -12.2% | activity change, negative = inhibition [3] -3.17% | activity, negative = inhibition [4] -2.47% | Potency [5] > 9.22 µM | Potency [6] > 46 µM | Potency [7] | outcome [9]

O=S(=O)(c1ccccc1)N1CCC2(CC1)CN(Cc1ccccc1)C2
inactive: Potency [1] > 11.4 µM | activity change, negative = inhibition [2] 7.31% | Potency [10] | activity, negative = inhibition [4] 2.83% | Potency [6] > 46 µM | Potency [7] | Potency [8] | outcome [9]
active: Potency [11] 0.158 µM

Cn1c(=O)c(-c2cc(F)cc(F)c2)nc2cnc(Oc3cccc(Cl)c3)nc21
inactive: Potency [1] > 11.4 µM | activity change, negative = inhibition [2] -16% | activity change, negative = inhibition [3] -4.07% | activity, negative = inhibition [4] 7.63% | Potency [5] > 9.22 µM | Potency [6] > 46 µM | Potency [7] | Potency [8] | outcome [9]

COc1ncc2nc(CCc3ccccc3)c(=O)n(Cc3cccs3)c2n1
inactive: Potency [1] > 11.4 µM | activity change, negative = inhibition [2] -2.76% | activity change, negative = inhibition [3] -5.02% | activity, negative = inhibition [4] -3.9% | Potency [5] > 9.22 µM | Potency [6] > 46 µM | Potency [7] | outcome [9]
